# HT1080-NT tox – kills 2HG-producing HT-1080-NT fibrosarcoma cells; HT-1080-NT fibrosarcoma viability, CellTiter-Glo ATP luminescence, 48 h; Potency, µM (top dose mostly 46.1 µM), inactives show at the top dose activity, negative = less viability, most hits filed as cytotoxic; 1.6% of 360,000 active; AID 686970;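 note: NT is the 2HG producing partner of a matched IDH1 knockdown line; 0% = DMSO-treated cells and -100% = media-only wells without cells; nearly all actives have a fitted effect of over 55% in size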
#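 Viability of the 2HG-overproducing fibrosarcoma line after 48 hours of compound exposure at 37 degrees C was determined by luminescence with CellTiter-Glo, and concentration-effect curves were then fitted and categorized.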
# HepG2 viability – counter-screen for TGF-b inhibitors: cytotoxicity in HepG2 cells. HepG2 CAGA-GFP viability, ATP luminescence, 18 h. Potency, µM (series often up to 46.1 µM), for inactives: top-dose activity change, negative = cytotoxicity, most hits filed as cytotoxic. 0.76% of 410,000 active. AID 588856
#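 CellTiter-Glo luminescence gave cytotoxicity after 18 hours at 37 degrees C. The cells were HepG2 CAGA-GFP in 1% FBS DMEM, stimulated with 500 pg/mL TGF-beta after compound addition. %Activity was normalised to no-cell wells (complete cell-killing) and DMSO (no toxicity), and curves were fitted and classified.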
# TGFb SMAD3 inh – blocks TGF-b signaling. Potency, µM (titrated, usually from 46.1 µM), inactives show at the top dose activity, negative = inhibition, actives largely listed as inhibitors. HepG2 CAGA-GFP TGF-b/SMAD3 reporter, GFP fluorescence, 18 h; TGF-beta stimulated, 500 pg/mL final. 1.2% of 410,000 active; note: % is set by controls: 0 for no effect and ±100 for the full control effect; nearly all actives have a fitted effect of over 65% in size
#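 First, reporter cells (HEPG2 CAGA-GFP) rested 2 h at 37 degrees C. Next, compounds were pinned in and TGF-beta added to 500 pg/mL final. After 18 h, GFP was imaged per cell and summed per well.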
# S2 tox – cell viability loss in ATXN counter-screen | 0.49% of 400,000 active | S2 cells (HEK-293 line with an ATXN2-luciferase reporter) viability, CellTiter-Fluor protease fluorescence, 24 h | Potency, µM (doses to about 56.7 µM), hits mostly cytotoxic; note: nearly all actives have a fitted effect of over 40% in size
# HT1080 IDH1KD tx – toxicity to HT-1080 IDH1 knockdown cells (counter line); HT-1080 IDH1 knockdown viability, ATP luminescence, 48 h; Potency, µM (doses to about 46.1 µM), inactives show at the top dose activity, negative = toxicity, most hits filed as cytotoxic; 2% of 360,000 active; AID 686971;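 note: 0% = DMSO wells and -100% = cell-free medium wells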
#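 IDH1KD HT-1080 cells, 750/well, RPMI + 5% FBS; compound pinned after 2 h settling; 48 h, 37 °C; CellTiter-Glo luminescence; % activity normalised to DMSO and no-cell wells; curves fitted, classed by r2 and efficacy.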
# ATXN2 expr inh – ATXN2 expression inhibition | Potency, µM (series often up to 57 µM), for inactives: top-dose activity change, negative = inhibition, actives largely listed as inhibitors | HEK-293 ATXN2-luciferase reporter, luminescence, 24 h | AID 1745845 | 0.72% of 360,000 active; note: % is set by controls: 0 for no effect and ±100 for the full control effect; nearly all actives have a fitted effect of over 55% in size
#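 ATXN2-luciferase reporter cells (luciferase flanked by upstream and downstream ATXN2 gene portions) were treated 24 h at 37 °C with compounds at up to 57 uM. SteadyGlo luminescence gave expression; GF-AFC fluorescence gave viability.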
# An asterisk follows results filed as active; i = inactive; ? = inconclusive; nt = no result given; ! = repeats disagree. Most compounds without a hit are left out; they make up all but 3.8% or so of the library. Calls come from the whole dose curve; as a rule, active = well fitted curve in the direction sought with a large enough effect; inconclusive = small, poorly fitted or top-dose-only effect, or another doubt; inactive = no such curve, though single readings can be large; an effect the other way counts as inactive or inconclusive. Potency is the fitted concentration of half-maximal effect.
SMILES,HT1080-NT tox,HepG2 viability,TGFb SMAD3 inh,S2 tox,HT1080 IDH1KD tx,ATXN2 expr inh
Cc1cccn2c(=O)c(C=O)c(Cl)nc12,?,-69%,16µM*,?,?,?
O=C(/C=C/c1ccco1)NC(=S)Nc1cccc(-c2nc3ccccc3s2)c1,23µM*,-4%,4%,i,21µM*,44%
Cc1cc(=O)oc2cc(OC(=O)c3ccco3)ccc12,11%,-8%,5%,nt,15%,-10%
Cc1ccc(Cl)cc1N1CCN(CCCNc2ncnc3onc(-c4ccc(F)cc4)c23)CC1,nt,7%,4%,i,nt,3%
CCCCn1c(NC(=O)c2ccccc2)c(C#N)c2nc3ccccc3nc21,8.9µM*,-36%,?,nt,?,?
CCOC(=O)CC(NC(=O)CCc1c(C)nc2cc(-c3ccccc3)nn2c1C)c1ccc(C)cc1 (stereo not drawn),nt,-32%,?,?,nt,?
COc1cc(OC)c(OC)cc1CN1CCC(n2cc(C(=O)N3CCCCC3)nn2)CC1,nt,nt,nt,i,nt,nt
C#CCOCCOCCOCCNc1nc(N2CCN(C(=O)CCCCCCCCCCNC(=O)[C@@H](CCSC)n3cc(CCO)nn3)CC2)nc(N2CCN(C(=O)CCCCCCCCCCNC(=O)[C@H]([C@@H](C)CC)n3cc(CCCCCN)nn3)CC2)n1,?,-101%,?,14µM*,?,28µM*
COc1cccc([C@@H](C)NCCCc2ccccc2Cl)c1,nt,nt,nt,nt,nt,4%
Clc1cccc(CSc2nnc(-c3c[nH]c4ccccc34)o2)c1,?,13µM*,?,i,?,13%
Cc1cc(C)cc(NC(=O)CCC(=O)N2CCSc3ccccc32)c1,-1%,-1%,11µM*!,?,0%,-13%
CCN1CCc2c(sc(NC(=S)NC(=O)c3cccc(F)c3)c2C(N)=O)C1,nt,-14%,56%,nt,nt,nt
O=C1c2cccc3cccc(c23)C(=O)N1CCN1CCN(CC(O)COc2ccc3ccccc3c2)CC1 (stereo not drawn),?,4%,0%,?,?,?
COC(=O)c1onc(-c2ccccc2)c1C(=O)OC,6%,1%,8%,?,12%,2%
CCCCn1c(N)c(N(CCC(C)C)C(=O)c2ccc(-c3ccc([N+](=O)[O-])cc3)o2)c(=O)[nH]c1=O,0%,6%,1%,nt,5%,14µM*
Cc1ccccc1C(=O)NNC(=S)NC(=O)c1ccc(Cl)cc1Cl,?,-16%,?,i,0%,-9%
COc1ccccc1/C=C/c1ccnc2ccccc12,nt,-33%,-24%,nt,nt,nt
Cc1ccccc1CN1[C@H](C)[C@H](c2ccccc2)OCCS1(=O)=O,nt,-6%,?,nt,nt,nt
Cc1ccccc1NC(=O)CCn1nc(-c2ccccc2)c2ccccc2c1=O,nt,-7%,?,?,nt,-24%
O=S(=O)(NCC(c1ccco1)S(=O)(=O)c1cccs1)c1ccc(F)c(C(F)(F)F)c1 (stereo not drawn),nt,-41%,4.5µM*,nt,nt,nt
CCCCCCN1C[C@@H](O)[C@H](n2cc(C3CC3)nn2)C[C@@H]1c1ccc(Cl)cc1,-27%,16µM*,?,?,?,?
C[C@@H]1[C@H](c2ccccc2)OCCS(=O)(=O)N1Cc1ccc(Cl)cc1,nt,0%,?,nt,nt,nt
Nc1nc2c(nnn2C2CC(O)C(CO)O2)c(=O)[nH]1 (stereo not drawn),?,-25%,?,i,5.2µM*,-10%
Cc1cc(Br)ccc1NC(=O)c1cn(C2CCCC2)c(=O)c2c1c1ccccc1n2C,nt,-2%,?,nt,nt,nt
COc1ccc(CCNCCC(c2ccccc2)c2ccccc2)cc1OC,-29%,13µM*,?,?,-29%,nt
Cc1ccc(-n2c(-c3ccccc3)c[n+]3c2CCc2ccccc2-3)c(C)c1,23µM*,-26%,?,i,?,?
O=c1c2cc(F)ccc2sn1-c1ccccc1Cl,?,-57%,?,22µM*,?,?
O=C(Nc1ccccc1N1CCCC1)c1ccc([N+](=O)[O-])o1,?,-81%,25µM*,?,?,?
COc1ccc(C(=O)Nc2ccc3nc(SCC(=O)N(C)c4ccccc4)sc3c2)cc1,nt,-9%,?,?,nt,?
